Article PMC4336329 (PLoS ONE, 2015)
The campaign covered roughly 310,000 compounds. About 14,000 (4.5%) showed an effect of 50% or more. The effect is printed as a negative number. The list comes from a sample in which strong results are over-represented; it also holds similar structures and randomly drawn compounds.

target: human ether-à-go-go-related gene (hERG) potassium channel (human, UniProt Q12809); assay: primary screen, population patch clamp on CHO cells stably expressing hERG; higher = less effect of the substance
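Further: peak tail current of the secondary pulse compared with the same well before compound.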

human ether-à-go-go-related gene (hERG) potassium channel, sequence (Q12809 whole entry, looked up): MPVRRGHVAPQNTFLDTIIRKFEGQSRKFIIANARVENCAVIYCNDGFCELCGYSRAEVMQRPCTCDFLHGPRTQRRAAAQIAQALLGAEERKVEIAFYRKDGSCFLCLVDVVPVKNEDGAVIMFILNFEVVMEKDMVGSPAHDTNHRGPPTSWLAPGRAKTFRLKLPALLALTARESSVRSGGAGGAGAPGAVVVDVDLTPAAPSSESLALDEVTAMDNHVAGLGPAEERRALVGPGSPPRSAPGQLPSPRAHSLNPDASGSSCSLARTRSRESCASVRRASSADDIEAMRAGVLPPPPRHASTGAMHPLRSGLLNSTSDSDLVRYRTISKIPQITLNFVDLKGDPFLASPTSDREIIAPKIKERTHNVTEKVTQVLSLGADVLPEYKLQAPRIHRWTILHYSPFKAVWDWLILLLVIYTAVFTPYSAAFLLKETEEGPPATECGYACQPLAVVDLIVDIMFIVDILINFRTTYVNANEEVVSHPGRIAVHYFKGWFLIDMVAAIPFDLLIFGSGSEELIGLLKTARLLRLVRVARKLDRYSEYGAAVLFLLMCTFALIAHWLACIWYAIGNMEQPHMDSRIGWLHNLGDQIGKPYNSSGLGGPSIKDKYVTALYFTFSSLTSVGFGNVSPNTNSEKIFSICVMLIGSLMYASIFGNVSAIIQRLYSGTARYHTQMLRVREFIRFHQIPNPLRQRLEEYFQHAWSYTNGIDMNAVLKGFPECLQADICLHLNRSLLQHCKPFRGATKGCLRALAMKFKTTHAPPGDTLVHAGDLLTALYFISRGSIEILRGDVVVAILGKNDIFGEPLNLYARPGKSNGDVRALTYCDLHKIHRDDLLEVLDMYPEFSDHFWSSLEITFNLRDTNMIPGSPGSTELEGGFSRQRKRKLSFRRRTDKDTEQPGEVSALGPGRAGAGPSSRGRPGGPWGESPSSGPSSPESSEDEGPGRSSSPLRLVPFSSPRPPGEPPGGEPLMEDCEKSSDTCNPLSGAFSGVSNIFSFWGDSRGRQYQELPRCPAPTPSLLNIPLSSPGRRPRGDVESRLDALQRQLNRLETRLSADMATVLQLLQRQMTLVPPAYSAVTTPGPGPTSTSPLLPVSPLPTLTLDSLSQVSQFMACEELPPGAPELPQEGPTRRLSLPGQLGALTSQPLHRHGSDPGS

| Structure (SMILES) | hERG current change (%, negative = inhibition) at 10uM |
| --- | --- |
| Cc1noc(C)c1C(=O)NCCc1ccc(S(N)(=O)=O)cc1 | -23.7% |
| COc1ccc2c(c1)c(=O)c(C(=O)c1ccc(Cl)cc1)cn2CC(=O)Nc1ccc(F)cc1 | 12.4% |
| COc1ccc(-n2cc(CNC(C)c3ccncn3)c(-c3cccc(F)c3)n2)cc1 (stereo not drawn) | -59.4% |
| CCOC(=O)N1CCN(S(=O)(=O)Cc2ccccc2)CC1 | 15.5% |
| COc1ccc(O)c(CN2CCCC(N3CCN(c4ccc(F)cc4)CC3)C2)c1 (stereo not drawn) | -59.7% |
| O=C(COC(=O)C12CC3CC(CC(Cl)(C3)C1)C2)Nc1ccc2[nH]c(=O)[nH]c2c1 | 11.5% |
| Cc1ccc(S(=O)(=O)N2CCN(Cc3ccccc3)CC2)c(C)c1N(C)S(=O)(=O)c1ccccc1 | 5.81% |
| Cc1ccc(OCC(O)Cn2c(N3CCOCC3)nc3c2c(=O)[nH]c(=O)n3C)cc1 (stereo not drawn) | -16.1% |
| O=C(c1ccc(Br)o1)N1CCC(Cc2ccccc2)CC1 | -10.5% |
| Cc1cc(S(=O)(=O)N2CCC(N3CCCCC3)CC2)ccc1-n1cnnn1 | -1.17% |
| CCOC(=O)c1c(C)n(C)c2ccc(O)c(CN(CC)CC)c12.Cl | -20% |
| CCCN1CCN(C(=O)C2CCN(c3nnc(C)c4c(C)n(-c5ccc(C)cc5)nc34)CC2)CC1 | -32.3% |
| CC(NC(=O)c1ccco1)c1nc(-c2ccccc2Cl)no1 (stereo not drawn) | 3.9% |
| COc1ccc2c(c1)c(C(=O)N/N=C/c1ccc(O)c(O)c1)c(C)n2C | 9.18% |
| COc1ccc(C(c2oc(CO)cc(=O)c2O)c2oc(CO)cc(=O)c2O)cc1OC | 14.3% |
| O=C(CSc1nnnn1-c1ccccc1)N1CCN(C(=O)c2ccco2)CC1 | -49.4% |
| OCC1(Cc2ccccc2)CCCN(Cc2ccc(-c3ccco3)cc2)C1 (stereo not drawn) | -5.88% |
| Cc1ccc(S(=O)(=O)N2CCN(CC(=O)N/N=C\c3ccc(Cl)c([N+](=O)[O-])c3)CC2)cc1 | -30.8% |
| O=C(NCc1ccccc1)/C(=C/c1ccccc1)NC(=O)c1ccco1 | -24.6% |

| Structure (SMILES) | hERG current change (%, negative = inhibition) at 10uM |
| --- | --- |
| O=S(=O)(NCc1ccc2c(c1)OCO2)c1cccc(S(=O)(=O)N2CCOCC2)c1 | 10.6% |
| Clc1ccc(OCCN2CCOCC2)cc1 | 17% |
| COCC(C)NC(=O)c1noc2c1CCc1cc(OC)ccc1-2 (stereo not drawn) | -25.9% |
| CCC(C)NC(=O)C1CCN(c2nc(OC)nc(OC)n2)CC1 (stereo not drawn) | -4.66% |
| CCOC(=O)c1cc2c(=O)n3ccccc3nc2n(C)c1=NC(=O)c1c(-c2c(F)cccc2Cl)noc1C | 14% |
| COc1cc2[nH]c3ccccc3c2cc1C | 2.45% |
| COc1ccc(-n2c(CNc3ccc(C)cc3)nnc2SCc2ccccc2)cc1 | -7.09% |
| c1ccc2c(c1)CC1(CCCC1)n1nnnc1-2 | -19.4% |
| COc1ccc(O)c(C(=O)c2coc(=N)c(C(=O)Nc3ccc(SC(F)F)cc3)c2)c1 | -69.9% |
| CC(=O)c1cccc(NC(=S)NC(=O)c2ccccc2Br)c1 | 10.9% |
| COc1ccc(-c2cc(=O)oc3cc(OCC(=O)NCc4ccccn4)ccc23)cc1 | -6.52% |
| CC(=O)Nc1ccc(N2C(=O)CSC2c2cccc([N+](=O)[O-])c2)cc1 (stereo not drawn) | 15.6% |
| CCOC(=O)N1CCN(Cc2nc(N)nc(Nc3ccc(C)cc3C)n2)CC1 | -16.7% |
| CCCCCCCNC(=O)C1(CC2CC(c3cccc(Br)c3)=NO2)CCN(C(=O)OC(C)(C)C)CC1 (stereo not drawn) | 3.88% |
| O=C(c1cccs1)N1CCN(c2ccccc2)CC1 | -0.00412% |
| O=C(NNS(=O)(=O)c1ccc(CCCl)cc1)C(O)(c1ccccc1)c1ccccc1 | -55.9% |
| COC(=O)c1ccc(Cn2c(CN3CCOCC3)nc3ccccc3c2=O)o1 | -5.56% |
| O=C(CCC1CCCN(Cc2cccc3c2OCO3)C1)NCc1ccc(F)c(F)c1 (stereo not drawn) | -74.4% |
| CC(=O)c1cccc(NC(=O)Nc2ccc(C(=O)N3CCOCC3)cc2)c1 | -0.351% |

| Structure (SMILES) | hERG current change (%, negative = inhibition) at 10uM |
| --- | --- |
| CC(C)(C)c1cc(NCCCn2ccnc2)n2ncc(-c3ccccc3)c2n1 | -18% |
| COc1cccc(CNC(=O)CCC2CCCN(Cc3ccc4c(c3)CCO4)C2)c1 (stereo not drawn) | -33.6% |
| CCCC(=O)Nc1ccc2c(c1)nc(CN1CCCCC1)n2C | 2.55% |
| Cc1nnc2n1-c1ccc(Br)cc1C(c1ccccc1Cl)=NC2 | -21.1% |
| COc1cccc(CNC(=O)C2CCN(S(=O)(=O)c3ccccc3)CC2)c1 | -36% |
| Cn1nnnc1SCC(=O)Nc1ccc(S(=O)(=O)N2CCOCC2)cc1 | 3.21% |
| Cc1cc(/C=C2/C(=O)N(C)C(=S)N2C)c(C)n1C1CC1 | 4.03% |
| O=C(CNC(=O)c1cccs1)NCC(=O)OCc1ccccc1Cl | 2.85% |
| CSc1nnc(-c2ccccc2)n1C | 5.22% |
| CN(C)CCNC(C(=O)Nc1cccc(C(F)(F)F)c1)c1ccccc1.O=C(O)C(=O)O (stereo not drawn) | -56.7% |
| Cc1cc(N2CCOCC2)nc2ccc(NC(=S)NC(C)C)cc12 | -12.4% |
| Cl.O=C(c1ccc(Cl)c(S(=O)(=O)N2CCCC2)c1)N1CCN(c2ccc(F)cc2)CC1 | -58.5% |
| Cc1cc(C)c2c(N)c3cccc(C)c3nc2n1 | -64.7% |
| CC(C)c1ccc(S(=O)(=O)N2CCN(C(C)C(=O)NC3CCCC3)CC2)cc1 (stereo not drawn) | -75.5% |
| O=C(Nc1ccccn1)c1ccc2c(=O)n3c(nc2c1)CCCCC3 | -47.2% |
| CC(C)CN1CCCC(N2CCN(c3cccc(Cl)c3)CC2)C1 (stereo not drawn) | -21.5% |
| COCCCNC(=O)CC(NS(=O)(=O)c1ccc(F)cc1)c1ccc(OC)cc1 (stereo not drawn) | -1.73% |
| COc1ccccc1/C=C/CN1CCN(c2ccccc2)CC1 | -15.6% |
| Cc1ccc(OCC(O)CN2CCN(CC(O)COC(C)C)CC2)c(C(C)(C)C)c1 (stereo not drawn) | -65.2% |
